# Source: PubChem BioAssay
# A number with no mark means an inactive call. No rule for the calls is given here.
# Molecular target: Lethal factor (Bacillus anthracis) (UniProt P15917)
# Experiment: Bacillus anthracis lethal factor inhibition, microsphere flow cytometry protease assay, validation at 10 µM (AID 588461)
# Details: multiplex microsphere protease cleavage assay, active compounds read high
# Lethal factor (Bacillus anthracis), sequence (P15917 whole entry, looked up): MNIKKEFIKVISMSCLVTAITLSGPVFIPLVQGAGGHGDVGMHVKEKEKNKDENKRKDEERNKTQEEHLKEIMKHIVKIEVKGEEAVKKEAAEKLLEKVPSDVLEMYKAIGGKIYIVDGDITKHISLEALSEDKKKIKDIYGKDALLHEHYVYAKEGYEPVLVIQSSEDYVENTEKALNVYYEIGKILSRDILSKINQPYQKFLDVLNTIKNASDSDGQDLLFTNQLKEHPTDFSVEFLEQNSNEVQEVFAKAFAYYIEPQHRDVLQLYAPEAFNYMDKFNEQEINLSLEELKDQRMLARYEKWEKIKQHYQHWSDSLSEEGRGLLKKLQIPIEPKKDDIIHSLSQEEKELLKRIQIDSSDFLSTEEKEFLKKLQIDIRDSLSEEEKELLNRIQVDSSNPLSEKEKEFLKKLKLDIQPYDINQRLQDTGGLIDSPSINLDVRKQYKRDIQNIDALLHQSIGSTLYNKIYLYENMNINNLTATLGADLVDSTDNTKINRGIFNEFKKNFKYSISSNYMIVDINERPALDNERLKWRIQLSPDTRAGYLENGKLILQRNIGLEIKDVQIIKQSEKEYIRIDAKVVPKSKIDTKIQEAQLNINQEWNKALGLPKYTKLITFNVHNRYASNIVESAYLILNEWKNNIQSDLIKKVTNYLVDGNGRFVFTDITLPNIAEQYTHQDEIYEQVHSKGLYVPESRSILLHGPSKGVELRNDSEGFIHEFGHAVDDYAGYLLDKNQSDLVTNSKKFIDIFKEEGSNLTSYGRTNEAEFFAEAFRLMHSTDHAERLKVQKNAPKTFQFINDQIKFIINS
row,Structure (SMILES),inhibition [%]
1,CCC(COC(=O)c1cc(OC)c(OC)c(OC)c1)(c1ccccc1)N(C)C (stereo not drawn),-8.8
2,Nc1ccc([As](=O)(O)O)cc1,6.8
3,CCCC(C)(COC(N)=O)COC(=O)NC(C)C (stereo not drawn),6.3
4,c1cnc2c(c1)ccc1ncccc12,-2.4
5,NCCc1ccc(O)cc1,-8.1
6,C[C@]12CC[C@@H]3c4ccc(O)c(O)c4CC[C@H]3[C@@H]1CC[C@@H]2O,2
7,CC(CCc1ccccc1)NC(C)C(O)c1ccc(O)cc1 (stereo not drawn),-0.5
8,Clc1ccc(COC(Cn2ccnc2)c2ccc(Cl)cc2Cl)c(Cl)c1 (stereo not drawn),-5.1
9,CC12CN3CC(c4ccccc4)(CN(C1)C31CCCCC1)C2=O,-2.8
10,c1ccc2c(c1)OCC(C1=NCCN1)O2 (stereo not drawn),0.2
11,COc1cc(/C=C2\C(=O)NC(=O)N(c3ccccc3)C2=O)c([N+](=O)[O-])cc1OC,-1.8
12,CC12CCC3C(CC=C4CC5(CCC43C)OCCO5)C1CCC2=O (stereo not drawn),3.9
13,COc1ccc2c3c([nH]c2c1)C(C)=NCC3,-104
14,CCCC(=O)OCC[N+](C)(C)C,1.4
15,C[C@]12CCC(=O)C=C1CC[C@@H]1[C@@H]2C(=O)C[C@]2(C)C(=O)CC[C@@H]12,-4.7
16,Cc1nc2ccccc2c(=O)n1-c1ccc(C(=O)O)cc1,-5.6
17,Cc1c2ccncc2c(C)c2c1[nH]c1ccccc12,2
18,CC/C(=C\C=C\[C@@H]1C=C[C@@H]2CCC[C@H]2[C@@H]1C(=O)c1ccc[nH]1)[C@@H]1O[C@@H]([C@@H](C)C(=O)O)CC[C@@H]1C,-4.4
